Unmarked numbers belong to inactive results. Inconclusive results are not listed. Where a call stands in place of a potency, no number is given. Active and inactive are the calls of the source. The call rests on the fitted dose curve; in most records, active means well fitted curve in the direction sought with a large enough effect; inconclusive means small, poorly fitted or top-dose-only effect, or another doubt; inactive means no such curve, though single readings can be large; an effect the other way counts as inactive or inconclusive.
Assays:
[1] = Cellular Toxicity (caspase-3) Mesangial (AID 660); conditions: mesangial cells, normalized: DMSO 0%, 100 µM tamoxifen 100%; at 91.7 µM (top of the series);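 further: combined caspase 3 and 7 activity read by Caspase-Glo luminescence; cells exposed to compound for 16 h before the caspase read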
Procedure, shortened: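 AC50 values come from Hill-equation fits of caspase 3/7 activation, measured as Caspase-Glo luminescence in human glomerular mesangial cells exposed to compound for 16 h at 37 °C; 100% set by 100 uM tamoxifen.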

[2] = Cellular Toxicity (caspase-3) SK-N-SH (AID 661)
Procedure, shortened: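 Apoptosis readout in SK-N-SH neuroblastoma: Caspase-Glo 3/7 luminescence following 16 hr treatment in complete culture medium. Normalization used DMSO and 10 uM staurosporine controls.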

[3] = Cellular Toxicity (caspase-3) H-4-II-E (AID 663); conditions: H-4-II-E rat hepatoma, scaled: DMSO 0%, 100 µM tamoxifen 100%; at 92.2 µM (top of the series);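 further: cells exposed to compound for 16 hr before readout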
Procedure, shortened: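 H-4-II-E rat hepatoma, 1500 cells/well, 5 hr settle at 37 °C; compound 16 hr, 37 °C, complete medium; Caspase-Glo 3/7, 20 min RT; luminescence. DMSO = 0%, 100 uM tamoxifen = 100%; Hill-equation AC50.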

[4] = Cellular Toxicity (caspase-3) Hek293 (AID 664); conditions: HEK293 caspase-3 activation, DMSO = 0%, 100 µM tamoxifen = 100%; at 92.2 µM (top of the series);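 further: cells exposed to compound for 16 h at 37 °C before readout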
Procedure, shortened: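 Apoptosis readout: Caspase-Glo 3/7 signal in human HEK293 cells following 16-hour compound incubation. Responses scaled between DMSO baseline and 100 uM tamoxifen.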

[5] = Cellular Toxicity (caspase-3) N2a (AID 665);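 further: compound exposure lasted 16 h at 37 °C before readout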
Procedure, shortened: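 Concentration-response qHTS: compound-induced caspase-3/7 luminescence in N2a cells (16 h, 37 °C), relative to DMSO and 10 uM staurosporine controls; AC50 obtained using the standard Hill equation.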

[6] = Cellular Toxicity (caspase-3) NIH 3T3 (AID 666);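 further: caspase signal read after 16 h compound exposure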
Procedure, shortened: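 Activity: caspase-3/7 induction, NIH 3T3 cells, 16 hr treatment at 37°C, luminescent Caspase-Glo detection; AC50 via Hill equation.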

[7] = target: Cytochrome P450 3A4 (Homo sapiens) (UniProt P08684); assay: qHTS Assay for Inhibitors and Substrates of Cytochrome P450 3A4 (AID 884); further: nearly all actives have a fitted effect of over 50% in size; further: potency means the concentration at half of the fitted maximal effect
Procedure, shortened: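 Luminescent readout of luciferin produced by CYP3A4 (20 nM) dealkylation of Luciferin-PPXE, 25 uM (its KM). NADPH-driven reaction ran 60 min at RT after 10 min compound preincubation; data scaled to 57 uM ketoconazole as 100% inhibition.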

[8] = Cell Viability - LYMP2-001 (AID 921); further: nearly all actives have a fitted effect of over 70% in size
Procedure, shortened: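 Cellular ATP loss read by luciferase luminescence after 24 h compound exposure at 37 C in complete medium. LYMP2-001 lymphoblastoid cells, 2500/well; qHTS concentration-response data fitted with Hill equation for AC50.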

[9] = MultiTox-Fluor Cytotoxicity Assay - LYMP1-001 - Dead Cells (AID 946)
Procedure, shortened: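 LYMP1-001 lymphoblastoid cells (2500/well) treated 16 h at 37 C. Dead-cell protease cleavage of bis-AAF-R110 read at Ex/Em 485/520. Normalized to DMSO and 15 uM tetraoctylammonium bromide; AC50 from Hill fits.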

[10] = MultiTox-Fluor Cytotoxicity Assay - LYMP1-001 - Live Cells (AID 947)
[11] = Cell Viability - LYMP1-002 - Assay at 16 hr (AID 948)
Procedure, shortened: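 ATP luminescence (CellTiter-Glo) was measured after 16 hr compound exposure at 37 C of 2500 lymphoblastoid LYMP1-002 cells per well. Concentration-response curves were fitted with the Hill equation to give AC50.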

[12] = MultiTox-Fluor Cytotoxicity Assay - LYMP1-002 - Live Cells (AID 955)
Procedure, shortened: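 In this qHTS viability format, lymphoblastoid cells (LYMP1-002, human) received compound for 16 hr at 37 C. Fluorogenic GF-AFC cleavage by viable cells was detected at 405/510 nm after 1 h at room temperature.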

[13] = MultiTox-Fluor Cytotoxicity Assay - LYMP1-002 - Dead Cells (AID 960); further: nearly all actives have a fitted effect of over 60% in size
Procedure, shortened: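 Concentration-dependent increases in membrane-leaked protease activity are quantified in LYMP1-002 cells after 16 hr treatment; values are normalized against DMSO and tetraoctylammonium bromide (15 uM) controls and AC50 derived by Hill modeling.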

[14] = MultiTox-Fluor Cytotoxicity Assay - LYMP1-003 - Live Cells (AID 962);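 further: cytotoxic hits lower the live-cell protease signal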
Procedure, shortened: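 Human lymphoblastoid line LYMP1-003 in complete culture medium, treated 16 hr with titrated compounds. Viable cells quantified via cell-permeant GF-AFC substrate fluorescence; AC50 derived by Hill fitting.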

[15] = Cell Viability - LYMP1-003 - Assay at 24 hr (AID 963)
Procedure, shortened: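 The lymphoblastoid line was treated with titrated compounds for 24 hours, and viable cell number estimated from luciferase-based ATP luminescence.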

[16] = MultiTox-Fluor Cytotoxicity Assay - LYMP1-003 - Dead Cells (AID 961); further: nearly all actives have a fitted effect of over 70% in size
Procedure, shortened: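 LYMP1-003 human lymphoblastoid cells (2500/well) exposed to compound 16 h at 37 C in complete medium; dead-cell protease read with bis-AAF-R110 fluorescence (Ex/Em 485/520) after 60 min at room temperature. Normalized to DMSO and 15 uM tetraoctylammonium bromide; AC50 from Hill fit.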

[17] = Cell Viability - LYMP1-003 - Assay at 40 hr (AID 964); further: nearly all actives have a fitted effect of over 60% in size
Procedure, shortened: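 Acute toxicity is scored as a concentration-dependent loss of intracellular ATP in LYMP1-003 cells (2500/well, complete medium) after 40 hr at 37 C, measured by CellTiter-Glo luminescence; AC50 values derive from standard Hill modelling.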

[18] = Cell Viability - LYMP2-003 (AID 965);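 further: cells exposed to compounds for 24 h before reading; nearly all actives have a fitted effect of over 50% in size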
Procedure, shortened: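 CellTiter-Glo luminescence quantified ATP loss after 24 h compound treatment of LYMP2-003 lymphoblastoid cells at 37 C. Titration series were fitted with the standard Hill equation to give AC50.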

[19] = target: Cytochrome P450 3A4 (Homo sapiens) (UniProt P08684); assay: qHTS Assay for Activators of Cytochrome P450 3A4 (AID 885); further: nearly all actives have a fitted effect of over 65% in size
Procedure, shortened: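 Human CYP3A4 dealkylates Luciferin-PPXE to luciferin, which luciferase detection converts to light. Substrate was at its KM (25uM), buffer 200mM KPO4, reaction 60 min at RT.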

[20] = Cellular Toxicity (caspase-3) Renal Proximal Tubule (AID 667); conditions: Potency: caspase-3 activation;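 further: cells exposed to compound for 16 hours at 37 °C before detection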
Procedure, shortened: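 Caspase 3/7 activation measured by luminescent aminoluciferin release in primary rat proximal tubule cells after 16 hr compound exposure at 37 °C. AC50 from Hill-fitted concentration-response, scaled between DMSO and 10 uM staurosporine.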

Cytochrome P450 3A4 (Homo sapiens), sequence (P08684 whole entry, looked up): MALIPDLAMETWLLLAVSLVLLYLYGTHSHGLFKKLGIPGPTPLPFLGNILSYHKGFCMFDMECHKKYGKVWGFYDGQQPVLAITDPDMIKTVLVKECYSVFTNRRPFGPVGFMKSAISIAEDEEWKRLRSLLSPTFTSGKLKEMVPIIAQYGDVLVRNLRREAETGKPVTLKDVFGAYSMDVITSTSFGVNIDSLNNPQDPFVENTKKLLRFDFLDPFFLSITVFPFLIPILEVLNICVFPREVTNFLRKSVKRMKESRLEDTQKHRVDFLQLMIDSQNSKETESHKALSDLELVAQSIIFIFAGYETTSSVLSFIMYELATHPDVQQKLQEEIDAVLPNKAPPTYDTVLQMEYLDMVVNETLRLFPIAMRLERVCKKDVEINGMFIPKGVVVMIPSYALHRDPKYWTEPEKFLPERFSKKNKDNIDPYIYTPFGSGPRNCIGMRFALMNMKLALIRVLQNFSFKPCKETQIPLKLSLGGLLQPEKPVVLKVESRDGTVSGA

Row | SMILES | caspase-3 activation [1] [%] | outcome [2] | caspase-3 activation [3] [%] | caspase-3 activation [4] [%] | outcome [5] | outcome [6] | Potency [7] | Potency [8] | outcome [9] | outcome [10] | outcome [11] | outcome [12] | outcome [13] | Potency [14] | Potency [15] | Potency [16] | Potency [17] | Potency [18] | outcome [19] | Potency [20]
1 | CC(C)(c1cc(Br)c(OCC(Br)CBr)c(Br)c1)c1cc(Br)c(OCC(Br)CBr)c(Br)c1 (configuration not stated) | 0.758 | inactive | 1.29 | 16.5 | inactive | inactive | inactive | inactive | inactive | inactive | inactive | inactive | inactive | inactive | inactive |  |  |  |  | 
2 | CC(N)CN (configuration not stated) | 2.7 | inactive | 0.364 | 3.47 | inactive | inactive | inactive | inactive | inactive |  | inactive | inactive | inactive | inactive | inactive | inactive | inactive | inactive |  | 
3 | CCN(CC)c1cccc(O)c1 | -0.898 | inactive | 2.1 | 0.00739 | inactive | inactive |  | inactive | inactive |  | inactive | inactive |  | inactive | inactive | inactive | inactive | inactive | inactive | 
4 | CC(CCl)OC(C)CCl (configuration not stated) | -0.591 | inactive | 0.133 | 1.69 | inactive | inactive | inactive | inactive | inactive | inactive | inactive | inactive |  | inactive | inactive | inactive |  | inactive |  | 
5 | O=c1[nH][nH]c(=O)c2cc([N+](=O)[O-])ccc12 | -0.0154 | inactive | -0.659 | 4.2 | inactive | inactive | inactive | inactive | inactive | inactive | inactive | inactive |  | inactive | inactive | inactive | inactive | inactive |  | 
6 | Cc1ccc([N+](=O)[O-])c(N)c1 | -0.782 | inactive | -0.384 | 0.555 | inactive | inactive | inactive | inactive | inactive | inactive | inactive | inactive |  | inactive | inactive | inactive | inactive | inactive |  | 
7 | CCOc1ccccc1N | 1.9 | inactive | -0.577 |  | inactive | inactive | inactive | inactive | inactive | inactive | inactive | inactive | inactive | inactive | inactive | inactive |  |  |  | inactive
8 | CC(=O)CC(C)C | 0.196 | inactive | 1.31 | -0.532 | inactive | inactive | inactive | inactive | inactive | inactive | inactive | inactive |  | inactive | inactive | inactive | inactive | inactive |  | 
9 | CC(=O)c1nccs1 | 0.103 | inactive | 1.15 | 4.27 | inactive | inactive | inactive | inactive | inactive | inactive | inactive | inactive | inactive | inactive | inactive | inactive | inactive | inactive |  | 
10 | O=C(O)c1c(Cl)cccc1Cl | 0.0651 | inactive | -0.197 | 0.49 | inactive | inactive | inactive | inactive | inactive |  | inactive | inactive | inactive | inactive |  |  | inactive | inactive |  | 
11 | O=C1CCC(=O)O1 | 0.974 | inactive | 0.691 | 0.163 | inactive | inactive | inactive | inactive | inactive | inactive | inactive | inactive | inactive | inactive |  | inactive | inactive | inactive |  | 
12 | CCOc1cccc(N)c1 | 0.896 | inactive | 1.28 | -0.477 | inactive | inactive | 31.6 µM (active) | inactive | inactive | inactive | inactive | inactive | inactive | inactive | inactive | inactive | inactive | inactive | inactive | 
13 | FC(F)(F)c1ccccc1Cl | 1.05 | inactive | 0.997 | -1.13 | inactive | inactive | inactive | inactive | inactive | inactive | inactive | inactive |  | inactive | inactive | inactive |  | inactive |  | 
14 | COc1cccc(N)c1 | 2 | inactive | 4.32 | 7.74 | inactive | inactive |  | inactive | inactive | inactive | inactive | inactive | inactive | inactive | inactive | inactive |  | inactive | inactive | 
15 | CCNc1ccccc1 | -0.0326 | inactive | -0.349 | -0.687 | inactive | inactive | inactive | inactive | inactive | inactive | inactive | inactive | inactive | inactive | inactive | inactive | inactive |  |  | 
16 | NC(N)=S | -0.0158 | inactive | 1.67 | -1.2 | inactive | inactive | inactive | inactive | inactive | inactive | inactive | inactive |  | inactive | inactive | inactive | inactive | inactive |  | 
